Measurements taken from the OligoGym collection.

Target: PAQR6
Assay: pooled miR-30 sensor sort-seq; sequence = guide strand
Settings: shRNA
Further: reference of the scale not given here.

Row | Sequence | sensor-assay potency score (higher = more potent)
1 | TTGGTCATCTGGAAGGAGCTGA | 0.592
2 | TTGTCGAACAGGAATGGATAGG | -0.865
3 | TAGGTTCCCAGCTGCAGCCAAG | -1.67
4 | TGAGGACACAGTCCAAAGCCGA | -1.67
5 | TAATGAGTAGGTTCCCAGCTGC | -0.176
6 | AAAGAGTGGGAGGTTGTCGAAC | -1.08
7 | TGTGAAAGCAGCAATAATGAGT | -0.688
8 | TGTAATCAAAGCGTCCTGGTGC | 0.2
9 | TCGTTGGTCATCTGGAAGGAGC | -1.68
10 | TCTATAGGCAAATAGCTGCTGG | -0.274
11 | TAGGCGAAGGCTCCTGTGCGGA | -1.44

Target: PARN
Assay: as above
Settings: shRNA

Row | Sequence | sensor-assay potency score (higher = more potent)
12 | TTTCTCTTTCCTACTGTGCTGG | 0.101
13 | TAGGCTGCAAGTCTGGTCCTTC | 0.109
14 | TTGACATCTGGTGAGGATCTAT | -0.282
15 | TAAACTTCTTTTGATCCTCAGG | -0.665
16 | TTCTTCTTCATCTACTTTGCTG | -0.0536
17 | TTTAGTATCCAAGAGTCTGGGG | -0.201
18 | TTTATTAAAATCAAATCCCTGG | 0.307
19 | TAAGCTTCTGATACCTCTCTTC | 0.34
20 | TAGCTTTCTGCATATTTGCTGG | -0.898
21 | TAGAAGTTAAATGACTTCGTTA | -0.166
22 | ATACATAGGACAGAGCTCCTGC | 0.763
23 | TTCATGACAGCCTACAACCGTG | -0.783
